# High-throughput results: PubChem BioAssay, several laboratories
# KLF5 inh: inhibitors of KLF5 expression; AID 1700; DLD-1 KLF5 promoter-luciferase reporter, luminescence; inhibition, % at 5 µM; hit rate 0.23% among 290,000;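 active = inhibition above a per-plate limit of that plate's mean compound inhibition plus 3 SD, cut at about 60% in these data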;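 also: 0% = DMSO wells and 100% = LY294002 at 200 µM; higher means less KLF5 promoter-driven luciferase light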
# Ba/F3 V617F tox: lowers viability of Ba/F3 cells expressing EpoR and JAK2V617F | inhibition, % at 5.6 µM | ATP luminescence | hit rate 1.1% among 220,000;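 active = inhibition above the campaign mean plus 3 SD over all tested compounds, cut at about 24% in these data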;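 also: cytokine-independent growth of Ba/F3 cells driven by EpoR plus mutant JAK2; 0% = DMSO-treated cells and 100% = JAK inhibitor I control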
# IEC-6 tox: counter-screen for KLF5 inhibitors: cytotoxicity in IEC-6 cells. AID 1825. hit rate 0.78% among 290,000. inhibition, % at 5 µM. IEC-6 cytotoxicity, luminescence viability; in the data active = inhibition above about 22%;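 also: 0% = plate median of test compound wells and 100% = cytotoxic reference compound wells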
# BaF3 parental: parental Ba/F3 viability inhibition as JAK2V617F counter-screen | CellTiter-Glo ATP luminescence | inhibition, % at 5.6 µM | hit rate 1.1% among 220,000;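 active = inhibition above a per-campaign cutoff, the mean inhibition of all tested compounds plus 3 SD, cut at about 27% in these data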;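 also: 0% = DMSO wells and 100% = JAK Inhibitor I control wells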
# APP 5UTR inh: APP translation inhibition | AID 1285 | SH-SY5Y APP 5'UTR-luciferase reporter, luminescence | inhibition, % at 2 µM | hit rate 0.82% among 190,000;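 active = inhibition above a set limit, derived from the sample mean plus 3 SD, cut at about 45% in these data; inconclusive = one replicate passes the limit while the other fails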
# aSyn UTR inh: MLPCN primary screen, SNCA 5' untranslated region; AID 1813; alpha-synuclein 5'UTR reporter, inhibitor activity; hit rate 0.82% among 300,000; inhibition, % (tested at 7.5 µM); in the data active = inhibition above about 60%; inconclusive = no clear call, values can overlap the other calls;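 also: H4 neuroglioblastoma cells stably carrying SNCA 5'UTR luciferase fusion; 0% = DMSO wells and 100% = positive control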
# * marks the source's active call; other numbers are inactive results; ? = inconclusive; nt = not tested or not shown. An excerpt weighted towards active compounds, which were near 2.2% of everything screened.
SMILES,KLF5 inh,Ba/F3 V617F tox,IEC-6 tox,BaF3 parental,APP 5UTR inh,aSyn UTR inh
Cc1ccc2c(c1)cc1c(=O)n(CC(=O)N3CCC4(CC3)OCCO4)nc(C)n12,-7,nt,-4,nt,nt,17
COc1cc(OC)c([C@H]2C=C(C)[C@H]3C[C@@H]2C3(C)C)c(OC)c1,nt,nt,nt,nt,nt,-3
CC12CC[C@H]3[C@@H](CCC4(O)C[C@H](O)CCC34/C=N/NC(=O)c3ccccc3O)C1(O)CCC2C1=CC(=O)OC1 (some centres undefined),-26,-2,-2,0,nt,77*
NC(=S)c1cn(C2OC(CO)C(O)C2O)c2ncnc(N)c12 (centres undefined),110*,99*,100*,104*,nt,105*
C=C(C=O)CC1CC(O)[C@]2(C)OC3CC4OC5C[C@]6(C)O[C@]7(C)CCC8OC9C[C@]%10(C)OC%11C(C)=CC(=O)OC%11CC%10OC9C[C@@H](C)C8OC7CC6O[C@]5(C)CC5OC5C4OC3CC2O1 (some centres undefined),-10,97*,11,97*,96*,114*
O=[N+]([O-])c1ccc(CN2CC=C(c3ccccc3)CC2)cc1,17,nt,2,nt,nt,-2
COc1ccc2ccccc2c1CNCCc1ccccc1,-19,nt,-1,nt,nt,-9
CN1CC=C(c2c[nH]c3ccccc23)CC1,15,29*,-1,61*,-1,-5
Cc1nn(Cc2ccc(Cl)cc2Cl)c(Cl)c1C(=O)O,-13,-1,-11,4,6,12
COc1ccc(-[n+]2c(-c3ccccc3)cc(-c3ccccc3)cc2-c2ccccc2)cc1,nt,nt,nt,nt,nt,81*
CCCCc1cc(=O)oc2cc(OCC(=O)N3C[C@H]4C[C@@H](C3)c3cccc(=O)n3C4)c(Cl)cc12,-19,nt,2,nt,nt,23
Nc1ncnc2c1ccn2[C@@H]1O[C@H](CO)[C@@H](O)[C@H]1O,nt,nt,nt,nt,nt,107*
COc1ccc(C(Nc2ccccc2)P(=O)(Oc2ccccc2)Oc2ccccc2)cc1 (centres undefined),5,-3,0,1,-9,-34
O=c1[nH]c(=O)n(-c2ccccc2)c(O)c1/C=C1/C(c2ccccc2)=Nc2ccccc21,32,80*,55*,68*,68*,-60
CCN(CC)C(=O)c1ccc(NC(=O)CN2CCc3cc(OC)c(OC)cc3C2)cc1,0,nt,-2,nt,nt,22
C1=C(c2c[nH]c3ccccc23)CCN(Cc2ccccc2)C1,7,97*,7,76*,-18,35
COc1cc(/C=C(/C)[N+](=O)[O-])ccc1OCc1ccccc1Cl,-33,2,-3,2,42,-134
CC12CC[C@H]3[C@@H](CCC4(O)C[C@H](O)CCC34/C=N/NC(=O)c3ccccc3F)C1(O)CCC2C1=CC(=O)OC1 (some centres undefined),1,-2,-1,3,nt,64*
CC(=O)O[C@H]1CC[C@@]2(C)[C@H](C1)C(=O)C[C@H]1[C@@H]3CC[C@@H]4[C@@H](CN5C[C@@H](C)CC[C@H]5[C@@]4(C)O)[C@@H]3C[C@@H]12,-15,nt,-4,nt,nt,-7
C[C@@H]1CC[C@H]2[C@@H](C)C(=O)O[C@@H]3O[C@@]4(C)CC[C@@H]1[C@]32OO4,12,nt,4,nt,nt,-3
C=C1C(=O)O[C@@H]2C[C@@H](C)[C@@H]3C=CC(=O)[C@@]3(C)[C@@H](O)[C@H]12,nt,nt,nt,nt,nt,119*
CCC1(OC(=O)CN)C(=O)OCc2c1cc1n(c2=O)Cc2cc3ccccc3nc2-1 (centres undefined),104*,99*,96*,96*,nt,103*
Cc1cccc(C)c1N1CCN(c2c(C)cccc2C)CC1,-36,nt,-4,nt,nt,-9
Cc1cc(C)[n+](C2C3CC4CC(C3)CC2C4)o1 (centres undefined),23,68*,-3,66*,0,12
CCc1cc(=O)oc2cc(OCC(=O)N3C[C@H]4C[C@@H](C3)c3cccc(=O)n3C4)ccc12,-18,nt,6,nt,nt,4
CC(=O)OC(C)(C)/C=C/C(=O)[C@](C)(O)[C@H]1[C@H](O)C[C@@]2(C)[C@@H]3CC=C4[C@H](C[C@H](O)C(=O)C4(C)C)[C@]3(C)C(=O)C[C@]12C,83*,101*,98*,88*,90*,nt
CN(C)c1ccc(/C=C/C=C/c2sc3ccccc3[n+]2C)cc1,5,99*,18,79*,nt,?
N=c1c2c(n(Cc3ccc(Cl)cc3Cl)c3c1CCC3)CCCC2,13,92*,14,70*,2,8
